39 compounds from PubChem BioAssay (Tox21) can be followed below.

Where “and” joins values, the source holds several entries; their conditions need not be identical. Equal values may be shown once. Results filed as inconclusive are left out. Entries that show only a call come without a potency. More than one record can exist for a structure, and the calls need not agree. Calls of active or inactive are those of the source. Unless noted, calls follow the shape of the full dose curve.

One experiment in a line: p53 small molecule agonists, cell-based qHTS assay with rat liver microsomes: qHTS cell viability counter screen (AID 1963580). Also: nearly all actives have a fitted effect of over 45% in size. Also: potency is read from the fitted curve at half-maximal effect. Particulars: p53RE-bla HCT-116 + rat microsomes, ATP viability, 16 h; series mostly up to 66 µM. The method, boiled down: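 Rat liver microsome (0.5 mg/mL final) and NADPH (0.5 mg/mL final) co-incubation with compounds for 16 h at 37 C on HCT-116 p53RE-bla cells; cytotoxicity taken from intracellular ATP luminescence.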
(In qHTS, concentration-response curves come from the screen itself.)
On to `Cc1cc(CCC(=O)OCCOCCOCCOC(=O)CCc2cc(C)c(O)c(C(C)(C)C)c2)cc(C(C)(C)C)c1O`, for which the Potency result was “inactive”.

As for `COCCCOc1ccnc(CS(=O)c2nc3ccccc3[nH]2)c1C` (stereo not drawn), the Potency result was “inactive”.

In the case of `CC(C)(c1ccc(O)cc1)c1ccc(O)cc1`, the Potency entry was “inactive”.

For `C[Si](C)O[Si](C)(C)O[Si](C)(C)O[Si](C)C`, the Potency entry was “inactive”.

As for `C[C@H]1C[C@H](O)c2ccsc2S1(=O)=O`, the Potency entry is “inactive”.

On to `CC1=CCC(C(C)(C)O)CC1` (stereo not drawn), for which the Potency entry is “inactive”.

With `CCC(C)=O`, the Potency result was “inactive”.

`N=c1nc(N2CCCCC2)cc(N)n1O`: the Potency entry was “inactive”.

On to `CC(C)CCCC(C)N` (stereo not drawn), for which the Potency entry was “inactive”.

Turning to `COc1ccc2c(c1)CCCC2=O`, the Potency result is “inactive”.

With `CC1=CCC(O)(C(C)C)CC1` (stereo not drawn), the Potency result was “inactive”.

`CCCCCCCC(=O)[O-].CCCCCCCC(=O)[O-].[Zn+2]`: the Potency result was “inactive”.

Consider `Nc1nc(N)c2nc(-c3ccccc3)c(N)nc2n1`, for which the Potency entry was “inactive”.

For the compound `COC(=O)c1ccccc1C(=O)c1ccc(OCCN2CCCCC2)cc1`, the Potency result is “inactive”.

Take `c1coc(CNc2ncnc3nc[nH]c23)c1`: the Potency result is “inactive”.

With `CC1=C(O)C(=O)C(C)O1` (stereo not drawn), the Potency result is “inactive”.

On to `Cc1[nH]cnc1-c1ccc(Cl)cc1`, for which the Potency result is “inactive”.

For the compound `C1CCCC1`, the Potency entry was “inactive”.

Turning to `CCCC(=O)CC`, the Potency result is “inactive”.

On to `Oc1ccc(Cl)cc1Sc1cc(Cl)ccc1O`, for which the Potency was 45.7 µM (active) and inactive.

For `CCOCOCC`, the Potency result was “inactive”.

Consider `CCCC1O[C@@H]2C[C@H]3[C@@H]4CCC5=CC(=O)C=C[C@]5(C)[C@H]4[C@@H](O)C[C@]3(C)[C@]2(C(=O)CO)O1` (stereo partly drawn), for which the Potency entry is “inactive”.

In the case of `C1C[C@@H]2[C@H]3CC[C@H](C3)[C@@H]2C1`, the Potency entry is “inactive”.

As for `CC(C)C(=O)c1ccccc1`, the Potency entry was “inactive”.

In the case of `Cc1c(C)c2c(c(C)c1O)CCC(C)(COc1ccc(CC3SC(=O)NC3=O)cc1)O2` (stereo not drawn), the Potency result was “inactive”.

Take `Cc1nc2ccccc2s1`: the Potency result is “inactive”.

For the compound `COCCOCCOCCOCCOCCO`, the Potency entry was “inactive”.

On to `O=C(O)c1cc(-c2ccccc2)nc2ccccc12`, for which the Potency result is “inactive”.

For `COc1cc(C(=S)N2CCOCC2)ccc1O`, the Potency result was “inactive”.

On to `O=C(O)CCCCCCCCCCCC(=O)O`, for which the Potency result was “inactive”.

For `O=S(=O)(O)c1cccc2ccccc12`, the Potency entry is “inactive”.

For the compound `COC(=O)CCCCC(=O)O`, the Potency result was “inactive”.

Consider `CN(CCOc1ccc(CC2SC(=O)NC2=O)cc1)c1ccccn1` (stereo not drawn), for which the Potency entry is “inactive”.

Turning to `O=C(c1ccc(O)cc1O)c1ccc(O)cc1O`, the Potency entry is “inactive”.

In the case of `O=C(CCNNC(=O)c1ccncc1)NCc1ccccc1`, the Potency result is “inactive”.

Regarding `O=C(O)c1cc(O)c(O)c(O)c1`, the Potency result was “inactive”.

As to `NCCc1ccc(O)c(O)c1`, the Potency result was “inactive”.

Turning to `O=C(O)c1ccc(CO)o1`, the Potency entry is “inactive”.

For `O=C(O)CSCC(=O)NC1CCSC1=O` (stereo not drawn), the Potency entry is “inactive”.

Another experiment is described as follows: p53 small molecule agonists, cell-based qHTS assay: qHTS cell viability counter screen (AID 1963581). Also: nearly all actives have a fitted effect of over 45% in size. Also: potency is read from the fitted curve at half-maximal effect. To be noted: p53RE-bla HCT-116 viability, ATP luminescence, 16 h; series mostly up to 66 µM. In short, it runs like this: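 Cytotoxicity read-out: ATP-based luminescence (CellTiter-Glo, 30 min RT) measured in the same wells as the p53 reporter assay, HCT-116 p53RE-bla cells, 16 h compound exposure at 37 C.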
With `Cc1cc(CCC(=O)OCCOCCOCCOC(=O)CCc2cc(C)c(O)c(C(C)(C)C)c2)cc(C(C)(C)C)c1O`, the Potency entry was “inactive”.

On to `COCCCOc1ccnc(CS(=O)c2nc3ccccc3[nH]2)c1C` (stereo not drawn), for which the Potency entry was “inactive”.

Turning to `CC(C)(c1ccc(O)cc1)c1ccc(O)cc1`, the Potency result is “inactive”.

Regarding `C[Si](C)O[Si](C)(C)O[Si](C)(C)O[Si](C)C`, the Potency entry is “inactive”.

On to `CC1=CCC(C(C)(C)O)CC1` (stereo not drawn), for which the Potency result was “inactive”.

On to `CC1=CCC(O)(C(C)C)CC1` (stereo not drawn), for which the Potency entry is “inactive”.

Take `CCCCCCCC(=O)[O-].CCCCCCCC(=O)[O-].[Zn+2]`: the Potency entry is “inactive”.

In the case of `Nc1nc(N)c2nc(-c3ccccc3)c(N)nc2n1`, the Potency entry is “inactive”.

On to `COC(=O)c1ccccc1C(=O)c1ccc(OCCN2CCCCC2)cc1`, for which the Potency entry was “inactive”.

Regarding `C1CCCC1`, the Potency entry was “inactive”.

Consider `CCCC(=O)CC`, for which the Potency entry was “inactive”.

As for `Oc1ccc(Cl)cc1Sc1cc(Cl)ccc1O`, the Potency was 18.2 µM (active) and 17.8 µM (active).

Turning to `CCOCOCC`, the Potency result was “inactive”.

With `CCCC1O[C@@H]2C[C@H]3[C@@H]4CCC5=CC(=O)C=C[C@]5(C)[C@H]4[C@@H](O)C[C@]3(C)[C@]2(C(=O)CO)O1` (stereo partly drawn), the Potency entry is “inactive”.

Turning to `CC(C)C(=O)c1ccccc1`, the Potency entry was “inactive”.

Take `Cc1c(C)c2c(c(C)c1O)CCC(C)(COc1ccc(CC3SC(=O)NC3=O)cc1)O2` (stereo not drawn): the Potency result is “inactive”.

In the case of `COCCOCCOCCOCCOCCO`, the Potency entry was “inactive”.

With `O=C(O)c1cc(-c2ccccc2)nc2ccccc12`, the Potency result was “inactive”.

Take `COc1cc(C(=S)N2CCOCC2)ccc1O`: the Potency entry was “inactive”.

With `O=C(O)CCCCCCCCCCCC(=O)O`, the Potency entry is “inactive”.

For `O=S(=O)(O)c1cccc2ccccc12`, the Potency result was “inactive”.

With `COC(=O)CCCCC(=O)O`, the Potency result was “inactive”.

As to `CN(CCOc1ccc(CC2SC(=O)NC2=O)cc1)c1ccccn1` (stereo not drawn), the Potency entry was “inactive”.

As to `O=C(c1ccc(O)cc1O)c1ccc(O)cc1O`, the Potency entry is “inactive”.

In the case of `O=C(CCNNC(=O)c1ccncc1)NCc1ccccc1`, the Potency entry was “inactive”.

As for `O=C(O)c1cc(O)c(O)c(O)c1`, the Potency result is “inactive”.

Consider `O=C(O)c1ccc(CO)o1`, for which the Potency entry was “inactive”.

As for `O=C(O)CSCC(=O)NC1CCSC1=O` (stereo not drawn), the Potency entry is “inactive”.

The next experiment in a line: p53 small molecule agonists, cell-based qHTS assay (AID 1963582; active = well fitted activation curve with a large enough effect in the signal ratio in the repeat runs, not every such curve was filed as active; the % refers to the signal ratio). Particulars: HCT-116 p53RE-bla reporter, beta-lactamase FRET ratio, 16 h; series mostly up to 66 µM. The method, boiled down:
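Fluorescence intensity read-out of a beta-lactamase reporter under a p53 response element. Cells were exposed to DMSO-dissolved compounds for 16 h at 37 C, then developed with FRET substrate for 2 h at RT.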
For `C[C@H]1C[C@H](O)c2ccsc2S1(=O)=O`, the Potency entry is “inactive”.

Regarding `CCC(C)=O`, the Potency result is “inactive”.

For `N=c1nc(N2CCCCC2)cc(N)n1O`, the Potency entry is “inactive”.

With `CC(C)CCCC(C)N` (stereo not drawn), the Potency result was “inactive”.

As for `COc1ccc2c(c1)CCCC2=O`, the Potency result is “inactive”.

Consider `c1coc(CNc2ncnc3nc[nH]c23)c1`, for which the Potency entry was “inactive”.

As for `CC1=C(O)C(=O)C(C)O1` (stereo not drawn), the Potency entry is “inactive”.

Consider `Cc1[nH]cnc1-c1ccc(Cl)cc1`, for which the Potency entry was “inactive”.

`C1C[C@@H]2[C@H]3CC[C@H](C3)[C@@H]2C1`: the Potency result was “inactive”.

Turning to `Cc1nc2ccccc2s1`, the Potency entry was “inactive”.

For `NCCc1ccc(O)c(O)c1`, the Potency result is “inactive”.
